Pf apPOL inh: Pf-apPOL DNA polymerase inhibition; AID 1794808; inhibition, % at 10 µM; 210,000 tested, 0.25% active; Recombinant Pf-apPOL, molecular beacon fluorescence, 1.5 h
mHTT CaM bind: inhibitors of human mutant huntingtin-calmodulin interaction; P42858; AlphaScreen His-mHTT/GST-CaM binding, luminescence; inhibition, % at 15 µM; 190,000 tested, 3.6% active;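 further: 0% = both proteins with DMSO and 100% = one protein alone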
Active calls of the source: *; nt = no result given; + = active, no number; ! = not confirmed by another sample. This is a sample that favours compounds with a hit; in the whole collection about 3.6% have one here. No stated cut-off is given here; in the data, active means inhibition above about 50%; inactive means the rest.

SMILES	Pf apPOL inh	mHTT CaM bind
O=C1CCCC2=C1C(c1cccc(F)c1Br)n1c(nc3ccccc31)N2 (centres undefined)	-14	5
CCOc1ccccc1C(=O)Nc1c2c(nn1-c1ccc(F)cc1)CS(=O)C2 (centres undefined)	-3	4
O=C(O)c1c[nH]c2ccc(S(=O)(=O)Nc3ccc(Br)cc3)cc2c1=O	-4	20
CCOc1cc(/C=C(\C#N)c2nc3ccccc3[nH]2)cc(I)c1O	0	88*
O=C1OC(c2ccco2)=N/C1=C/c1ccc(Cl)c(Cl)c1	-3	2
COc1ccc(-c2ccc(OC)c([C@H]3[C@@H]4C=CCC[C@@]4(C)C(=O)N3Cc3ccccc3)c2)cc1OC	-2	76*
COc1cc(/C=C/C(=O)NCCc2cc3cc(C)c(C)cc3[nH]c2=O)cc(OC)c1OC	-6	46
CN(C)c1ccc(N2CCC(C(=O)NCCc3c[nH]c4ccccc34)CC2)nn1	2	96*
O=C(NCc1ccccn1)c1cc2n(n1)CCCN(Cc1ccccc1)C2=O	-2	-2
COc1cc(Br)c(/C=C(\C#N)c2nc3ccccc3[nH]2)cc1OC	-2	53*
COc1ccc(N=Cc2cc([N+](=O)[O-])ccc2O)cc1	-3	11
Cc1ccc(S(=O)(=O)N(CC(=O)NCc2cccnc2)Cc2ccc(Cl)c(Cl)c2)cc1	-4	54*!
Fc1ccccc1-c1nc(NCc2ccco2)c2ccccc2n1	-6	5
COc1ccc(CN2CCN(C(=O)c3ccc([N+](=O)[O-])cc3)CC2)c(OC)c1OC	1	6
CC(C)(C)[C@@H]1CCC(=O)N(CC[C@H](Sc2ccccc2)c2ccccc2)CC1	-1	-6
N=c1n(Cc2ccccc2)c2ccccc2n1CC(O)COc1ccc(Cl)cc1 (centres undefined)	7	60*
COc1ccc(C)cc1NC(=O)CCC1CCN(c2cc(NC3CC3)ncn2)CC1	-3	39
O=C(Cn1[nH]c2c(cnc3ccc(F)cc32)c1=O)Nc1ccc(Br)cc1	0	64*
Cc1cccc(-c2cc3n(n2)CCCN(C(=O)Cc2ccccc2F)C3)c1	-3	73*
O=c1[nH]c(/C=C/c2cc(Br)ccc2O)nc2ccccc12	2	-1
COc1ccc(C2CC(C(F)(F)F)n3nc(C(=O)N(C)Cc4ccccc4)c(Cl)c3N2)cc1 (centres undefined)	-4	89*
CC(C)N1C(=O)C(C)(C(=O)Nc2ccc(F)c(Cl)c2)Oc2cccnc21 (centres undefined)	-5	100*
COc1ccc(C2C=C(c3ccc(Cl)cc3)Nc3ncnn32)c(OC)c1OC (centres undefined)	-3	89*
O=C(NCc1ccco1)c1cccc(C(=O)NCc2ccco2)n1	3	8
Cn1ncc(N2CCCC(C(=O)NCCCN3CCCc4ccccc43)C2)cc1=O (centres undefined)	-2	75*
SMILES	Pf apPOL inh	mHTT CaM bind
O=C1NN(c2ccc(Cl)c(Cl)c2)C(=O)/C1=C/c1cc2c(cc1[N+](=O)[O-])OCO2	-3	75*
CNc1cc(Nc2ccccc2)c2c3c(onc13)-c1ccccc1C2=O	0	98*
COc1ccc(C2CC(=O)c3c(O)cc(O)cc3O2)cc1O (centres undefined)	0	nt
CCN(CC)C(=O)C1CCCN(c2ccc([N+](=O)[O-])cc2C=O)C1 (centres undefined)	0	70*
COc1cc(-c2nc3ccccn3c2N=Cc2cc([N+](=O)[O-])cc([N+](=O)[O-])c2O)ccc1O	1	2
Cc1ccc(NC(=O)CN(c2ccc(Cl)c(Cl)c2)S(C)(=O)=O)cc1	-1	2
O=C(c1cccc(Cl)c1)N1N=C(C(F)(F)F)CC1(O)c1ccc(Cl)cc1 (centres undefined)	12	76*
CC1(C)CC(=O)C2=C(C1)Nc1ccccc1NC2c1ccccc1 (centres undefined)	1	-2
O=C1OC(/C=C/c2ccc(Cl)cc2)=NC/1=C\C=C\c1ccccc1	-2	-3
COCCN=C1Nc2ccccc2NC12CCCN(C(=O)CCc1c[nH]c3ccccc13)C2 (centres undefined)	-3	71*
Cc1ccc(C)c(S(=O)(=O)N2CCCC(C)(C(=O)NCc3ccc(F)cc3)C2)c1 (centres undefined)	-2	61*
CCc1nnc(NC(=O)CSc2ncccn2)s1	0	-5
CCCCCCN1C[C@@H](O)[C@H](n2cc(C3CC3)nn2)C[C@@H]1c1ccccc1	-2	30
Cc1ccc(CNc2ccc3c(c2)OCO3)cc1	0	100*
O=C(On1c(-c2ccccc2)nc2ccccc2c1=O)c1ccco1	-10	100*
Cc1ccc(CN2CCC(C(=O)N(CCc3ccccc3)Cc3ccccc3)CC2)o1	1	58*
Cc1ccc(C2=NN(C(=O)CN3CCOCC3)C(c3ccccc3Cl)C2)cc1 (centres undefined)	-7	48
O=C(NCc1ccccn1)c1cc(S(=O)(=O)N2CCOCC2)ccc1F	0	3
Cc1ccccc1NC(=O)CN(C)S(=O)(=O)c1ccc2[nH]c3c(c2c1)CCCC3	-4	14
Cc1[nH]c2ccc(Cl)cc2c(=O)c1CN1CCCC1	0	0
CCOc1cccc2cc(C(N)=O)c(=Nc3ccc(OC)cc3)oc12	3	6
O=C(/C=C/c1ccc2c(c1)OCO2)Nc1c2c(nn1-c1ccc([N+](=O)[O-])cc1)CSC2	-2	37
COCCCNC(=O)N1CCOCC1	nt	-4
O=C(Cc1c[nH]c2ccccc12)N(Cc1cccs1)C1(C(=O)NC2CCCCC2)CCCCC1	0	1
Cc1cc(C(F)(F)F)nc2sc(C(=O)Nc3cnc4ccccc4c3)c(N)c12	2	-3
SMILES	Pf apPOL inh	mHTT CaM bind
Cc1ccc2c(c1)/C(=C/c1ccc(Br)cc1)c1cccnc1-2	nt	14
N#CC1=C(S)N[C@H](c2cccnc2)[C@@](C#N)(C(N)=S)[C@H]1c1cccnc1	nt	31
CCCn1cc(-c2nc(-c3cc(OC)c(OC)c(OC)c3)no2)c(=O)c2ccccc21	-8	32
CCC(=O)N1CCc2cc(Br)cc(S(=O)(=O)Nc3ccc(C)c(C)c3)c21	-5	-4
Cc1cccc(NC(c2ccc(O)cc2)c2ccc3ccc(C)nc3c2O)n1 (centres undefined)	-6	97*
Cc1ccccc1C(=O)NC1CCc2[nH]c3ccc(Br)cc3c2C1 (centres undefined)	0	100*
C=CCSc1nnc2c(n1)OC(/C=C/c1ccco1)Nc1ccccc1-2 (centres undefined)	-8	30
COc1cc(/C=C2/SC(c3ccc(C)cc3)=NC2=O)cc(OC)c1O	5	42
Cn1nc(COCc2ccc(Cl)cc2)c2c1CCN(C(=O)c1ccco1)C2	-5	16
COc1ccccc1C(=O)O/N=C1\C=CC(=O)C=C1C	-1	+
CC1(CNC(=O)CCc2c[nH]c3ccccc23)CCOCC1	-4	2

Screening data as filed in PubChem.
